The values below come from PubChem BioAssay AID743258 (The Scripps Research Institute Molecular Screening Center, 2014).

Molecules are shown by their SMILES. The whole screen tested about 3,300 compounds, of which about 100 (3%) were called active. These entries were drawn from the full list. Unmarked numbers belong to inactive results. Rule as the data show it: active = inhibition above about 9.5%; inactive = the rest.

For orientation: inhibition means the drop in the measured response relative to a control, in per cent.

This assay deals with 1-phosphatidylinositol 4,5-bisphosphate phosphodiesterase gamma-1 (Homo sapiens) (UniProt P19174). Briefly: PLC-gamma1 enzyme inhibitors, counter-screen for PLC-beta3 inhibitor project, biochemical, fluorescence (AID 743258). The following applies: purified PLC-gamma1, fluorogenic substrate, at 12.3 µM, stronger effect = higher value. (The purpose of a counterscreen is to sort out artefacts and off-target activity.)
1-phosphatidylinositol 4,5-bisphosphate phosphodiesterase gamma-1 (Homo sapiens), sequence (P19174 whole entry, looked up): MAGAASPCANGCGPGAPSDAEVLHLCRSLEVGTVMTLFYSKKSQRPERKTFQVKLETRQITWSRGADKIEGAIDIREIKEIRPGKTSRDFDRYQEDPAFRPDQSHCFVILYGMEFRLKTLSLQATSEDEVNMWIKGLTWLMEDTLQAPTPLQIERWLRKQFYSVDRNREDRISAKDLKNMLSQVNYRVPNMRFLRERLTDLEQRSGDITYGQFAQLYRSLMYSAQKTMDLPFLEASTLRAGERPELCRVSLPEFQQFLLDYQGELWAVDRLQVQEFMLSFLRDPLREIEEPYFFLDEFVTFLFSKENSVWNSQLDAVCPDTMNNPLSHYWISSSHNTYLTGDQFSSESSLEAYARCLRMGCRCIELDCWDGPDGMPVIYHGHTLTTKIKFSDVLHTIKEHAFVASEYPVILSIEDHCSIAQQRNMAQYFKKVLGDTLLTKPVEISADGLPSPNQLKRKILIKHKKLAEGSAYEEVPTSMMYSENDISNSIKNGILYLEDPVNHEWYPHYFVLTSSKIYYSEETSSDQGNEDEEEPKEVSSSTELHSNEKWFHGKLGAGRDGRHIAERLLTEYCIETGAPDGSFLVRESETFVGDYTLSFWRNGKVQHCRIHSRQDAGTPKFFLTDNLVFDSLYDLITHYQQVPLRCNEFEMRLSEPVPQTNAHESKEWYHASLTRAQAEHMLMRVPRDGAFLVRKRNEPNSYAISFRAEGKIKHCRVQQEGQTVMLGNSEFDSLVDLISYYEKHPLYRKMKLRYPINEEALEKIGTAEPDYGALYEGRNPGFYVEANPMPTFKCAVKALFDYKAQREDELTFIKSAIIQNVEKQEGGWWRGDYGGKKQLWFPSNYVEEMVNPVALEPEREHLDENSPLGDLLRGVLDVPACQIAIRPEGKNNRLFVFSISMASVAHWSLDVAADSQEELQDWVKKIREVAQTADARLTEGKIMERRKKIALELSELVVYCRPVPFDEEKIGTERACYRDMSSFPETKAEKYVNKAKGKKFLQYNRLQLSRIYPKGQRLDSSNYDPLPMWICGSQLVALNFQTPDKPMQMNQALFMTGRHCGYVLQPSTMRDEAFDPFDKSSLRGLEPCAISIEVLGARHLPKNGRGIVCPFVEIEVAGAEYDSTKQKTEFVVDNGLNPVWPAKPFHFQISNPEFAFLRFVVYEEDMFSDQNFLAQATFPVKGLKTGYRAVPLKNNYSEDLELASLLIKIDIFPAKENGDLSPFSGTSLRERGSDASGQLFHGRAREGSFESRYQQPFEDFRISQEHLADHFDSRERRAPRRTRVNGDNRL
On to `CN(C(=O)c1ccc(NC(=O)Cc2cccc(NC(=O)C3CCN(C(=O)c4ccccc4)CC3)c2)cc1)C1CC1`, for which the inhibition was -5.36%. Then `COc1ccccc1C(=O)N1C(CC(=O)Nc2ccccc2C)C(=O)NC2CCCCC21` (stereo not drawn), with -4.18%. On to `CN(CC(=O)Nc1ccccc1Cl)C(=O)COc1cccc2c1OC(C)(C)C2`, for which the inhibition is 3.1%. Next, `O=C(CSc1ncn[nH]1)N/N=C/c1ccc(F)cc1`: 0.56%; `Cc1cc(NC(=O)COn2nnc3ccccc32)no1`: -0.28%; `Cc1ccc(Cn2ccc(NC(=O)C3C4CCC(C4)C3C(=O)O)n2)cc1` (stereo not drawn): 6.33%. For the molecule `COc1cc(NC(=O)COC(=O)c2ccc([N+](=O)[O-])s2)cc(OC)c1OC`, the inhibition was -0.3%. Then `CCn1c(/C=C/Nc2ccccc2)[n+](CC)c2ccc(C(=O)OCC(F)(F)F)cc21`, with -14.3%. As for `O=S1(=O)c2ccc(Br)cc2OC[C@H](Cc2ccccc2)N1Cc1cn(Cc2ccccc2)nn1`, the inhibition is 1.8%.

On to `CC(C)CCSc1ncnc2c1oc1nc3c(cc12)COC(C)(C)C3`, for which the inhibition was -6.65%.

`O=C(C[C@H]1C(=O)N(c2ccc(F)c(F)c2)C[C@@H]1Cc1ccccc1)Nc1ccccc1`: the inhibition was 2.94%. Then `CNC(=O)n1ccc(C(=O)N2CCCCC2)n1`, with -7.1%; and `CCOC(=O)N1CCC(c2cc(=O)n(-c3ccccc3)[nH]2)CC1`, with 2.8%. Next, `O=C(CSc1ccccc1)Nc1cccc(S(=O)(=O)N2CCOCC2)c1`: 3.57%; `CCn1c(SCC(C)=O)nc2sc3c(c2c1=O)CCCC3`: -3.1%. Next, `Cc1ccc(-n2ncc3c2CC(C)(C)CC3NC(=O)CCc2cnn(C)c2)cc1` (stereo not drawn): -2.59%.

Turning to `COCCCN(C(=S)Nc1c(C)cc(C)cc1C)C(C)c1ccncc1` (stereo not drawn), the inhibition is -0.82%. In the case of `COc1ccc(NC(=O)c2ccc(OC)cc2)cc1`, the inhibition is -6.63%. Then `C=CCOc1ccccc1/C=N/NC(=O)Cc1ccccc1`, with -8.16%. Then `O=C(O)c1ccc(Cn2c(=S)[nH]c3cc(Cl)ccc3c2=O)cc1`, with -7.72%; and `O=C1NC2(CCCCC2)N=C1c1ccccc1`, with -5.81%. For the molecule `Cc1ccc(C)c(N2CCN(S(=O)(=O)c3c(C)[nH]c(C)c3C(=O)N3CCCC3)CC2)c1`, the inhibition was -8.57%. As to `COc1ccc(/C=C2\N=C3CCCN3C2=O)cc1`, the inhibition was -0.94%. Next, `Cc1ccccc1C(=O)Nc1ccccc1Sc1ccccc1`: -2.19%; `O=c1c2ccccc2c(-c2ccccc2)nn1Cc1ccccc1`: -4.2%.

In the case of `COCc1cc(C(C)=O)ccc1OC`, the inhibition was -2.07%.

Consider `O=C(COc1ccc(Cl)cc1)N1CCN(c2cccc(C(F)(F)F)c2)CC1`, for which the inhibition was -4.75%.

In the case of `CCCCc1nc2ccccc2c(NC(=O)CN2CCN(C)CC2)c1CCC`, the inhibition is -4.07%. With `Nc1nnc(SCC(=O)OCc2ccc(Cl)c(Cl)c2)s1`, the inhibition is -3.53%. Turning to `Cc1c(C(=O)c2cccc([N+](=O)[O-])c2)c2ccccn2c1CCC#N`, the inhibition was -0.24%. Then `Cc1ccc(C(=O)N2CCN(C(=O)N3CCOCC3)CC2)cc1`, with -6.45%. `COc1ccc(C(N)c2csc(NC(=O)Nc3cccc(C(F)(F)F)c3)n2)cc1` (stereo not drawn): the inhibition is -0.69%. In the case of `CCCCNc1ccc(C(=O)Nc2cccc(C)n2)cc1[N+](=O)[O-]`, the inhibition was -2.76%. As to `CC(C)Oc1ccc(CC(=O)NNC(=S)Nc2ccc(Br)cc2)cc1`, the inhibition is -9.3%. As to `CCc1c(Nc2ccccc2C)nc(N)[nH]c1=O`, the inhibition is 0.72%. As to `CC1Oc2ccccc2N(Cc2cccnc2)C1=O` (stereo not drawn), the inhibition is -5.05%.

As to `O=c1ccc2c(-c3ccccc3S(=O)(=O)O)c3ccc(O)c(O)c3oc-2c1O`, the inhibition is 26.6% (active). Next, `O=C1c2ccccc2S(=O)(=O)N1CC(O)Cn1c2ccccc2c2ccccc21` (stereo not drawn): 2.37%. Next, `Cc1ccc(N2CC(C(=O)NCCS(=O)(=O)N3CCN(c4ccccc4)CC3)CC2=O)cc1` (stereo not drawn): -3.74%; `COC(=O)CN1C(=O)C(O)=C(C(C)=O)C1c1ccc([N+](=O)[O-])cc1` (stereo not drawn): -0.28%. Then `CCOc1ccccc1NC(=O)CCN1CCN(S(=O)(=O)c2ccc(OC)cc2)CC1`, with -1.14%; and `O=C(Nc1ccc(Br)cc1)C1CCC(=O)N1Cc1ccccc1Cl` (stereo not drawn), with -0.49%; and `CCOc1ccc(NC(=O)[C@H](C)NC(=O)C2CC(=O)N(c3ccc(OC)cc3)C2)cc1` (stereo partly drawn), with -8.84%. Regarding `COc1ccc(C(CNC(=O)c2cc(S(=O)(=O)Nc3cccc(C)c3)ccc2C)N2CCCC2)cc1` (stereo not drawn), the inhibition is -5.37%. Next, `CCc1ccc(-c2nc(SCC(=O)NC3CCCC3)n[nH]2)cc1`: -6.5%. Next, `O=C(NCc1ccc(F)cc1F)[C@@H]1CCCN1C(=O)[C@@H]1CCCN1C(=O)c1cccc(Cl)c1`: -4.84%; `O=C(NC12CC3CC(CC(C3)C1)C2)N1CCCC(CO)C1` (stereo not drawn): -3.42%; `CCOc1ccc(OCC)c(NC(=O)CSc2nnc(Cn3cnc4ccccc43)n2C)c1`: -2.36%. Then `COc1cc(OC)nc(S(C)(=O)=O)n1`, with 1.91%.

In the case of `Cc1ccc(/C=N/NC(=O)CSc2nc3ccccc3o2)cc1`, the inhibition was -5.43%.

Consider `O=S(=O)(c1ccc(F)cc1)N1CCN(C(=S)NC2CCCC2)CC1`, for which the inhibition was -7.54%. Then `Cc1nc2ccc(NC(=O)c3cccc(S(=O)(=O)N4CCOCC4)c3)cc2s1`, with -12.2%; and `Cc1cccc(C(=O)NCCCN2CCCC2=O)c1`, with -4.45%.
